# Source: PubChem BioAssay AID485318 (Broad Institute, 2010)
# The campaign covered roughly 1,400 compounds. Fewer than 10 were called active.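 Rule for the calls: active = fluorescence-lowering compounds whose fitted half-maximal concentration is at or below ten times the highest valid dose tested; inconclusive = flat curve at 30 to 70% inhibition, or poor fit; inactive = the rest.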 The list is a sample of the results.
# Molecular target: Histone deacetylase 3 (Homo sapiens) (UniProt O15379)
# Assay: HDAC3 deacetylase inhibitors, dose response, counter-screen for JMJD2C/GASC1 demethylase inhibitor project, biochemical, fluorescence, cherry-picked samples (AID 485318);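 note: enzyme preincubated with compound before substrate and trypsin were added; 0% = neutral control wells and -100% = SAHA positive control wells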
# Details: recombinant HDAC3, fluorogenic peptide/trypsin coupled; series mostly up to 12 µM; activity change, negative = inhibition: at the top concentration
# Sequence of Histone deacetylase 3 (Homo sapiens) (O15379 whole entry, looked up): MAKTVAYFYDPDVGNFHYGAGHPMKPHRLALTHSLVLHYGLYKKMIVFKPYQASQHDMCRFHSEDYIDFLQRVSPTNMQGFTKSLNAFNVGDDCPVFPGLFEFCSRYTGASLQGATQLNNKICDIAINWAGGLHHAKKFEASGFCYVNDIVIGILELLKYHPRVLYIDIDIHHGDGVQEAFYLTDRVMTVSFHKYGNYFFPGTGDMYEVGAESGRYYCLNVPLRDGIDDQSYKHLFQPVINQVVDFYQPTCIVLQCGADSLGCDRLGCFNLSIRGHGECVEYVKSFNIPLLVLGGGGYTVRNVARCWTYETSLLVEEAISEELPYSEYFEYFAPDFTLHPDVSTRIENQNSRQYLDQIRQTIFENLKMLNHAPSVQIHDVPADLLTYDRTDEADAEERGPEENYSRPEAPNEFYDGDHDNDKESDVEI
row,SMILES,"activity change, negative = inhibition"
1,CC(=O)N1CCN(c2ccc(NC(=O)c3ccc4ccccc4c3)cc2)CC1,0.314% (inactive)
2,CCN(CC)C(CNS(=O)(=O)c1ccc(Cl)cc1)c1ccccc1 (stereo unspecified),-0.496% (inactive)
3,CCNC(=S)NC(=NCc1cccnc1)Nc1nc(C)cc(C)n1,0.0784% (inactive)
4,Cc1ccc(N2NC3(CCN(C(N)=O)CC3)NC2=O)cc1,-0.0157% (inactive)
5,C=CCNC(=S)NNC(=O)COc1cccc(Cl)c1,-0.462% (inactive)
6,O=C(O)c1ccccc1OCCOc1ccccc1C(=O)O,0.223% (inactive)
7,O=C1NCCC/C1=N/Nc1ccc(F)cc1,0.198% (inactive)
8,CC(C)NC(=O)N(C)C[C@H]1Oc2ccc(NS(=O)(=O)c3ccccc3)cc2C(=O)N([C@H](C)CO)C[C@H]1C,0.293% (inactive)
9,COc1ccc(-n2cc(C(=O)O)c3ccccc3c2=O)cc1,0.371% (inactive)
10,O=C(C1CCCCC1)N1CCC(c2nc3c(nnn3Cc3c(F)cccc3Cl)c(=O)[nH]2)CC1,-0.334% (inactive)
11,Cc1ccc(C)c(Cn2c(C(=O)OC(C)C)cc3c2ccn3C)c1,-0.102% (inactive)
12,NC(=O)COc1cccc2cccnc12,0.026% (inactive)
13,Cn1c(=O)c2[nH]c(=O)cnc2n(C)c1=S,0.57% (inactive)
14,Cn1nc(N)nc1N1CCN(c2ccc(F)cc2)CC1,0.182% (inactive)
15,NS(=O)(=O)c1ccc(CNC(=S)Nc2ccc(F)c(Cl)c2)cc1,0.414% (inactive)
16,O=C(O)c1ccc2c(c1)C(=O)N(CCC1=CCCCC1)C2=O,0.227% (inactive)
17,CC(C)N(Cc1ccccc1)C(=O)COC(=O)c1ccc2c(c1)OCCO2,-0.449% (inactive)
18,NC(=O)NC(=O)CSc1nnc(-c2ccco2)n1Cc1ccccc1,0.0902% (inactive)
19,O=C(OCc1nnc(-c2ccccc2)o1)c1cc(S(=O)(=O)N2CCOCC2)c(Cl)cc1Cl,-0.233% (inactive)
20,COc1ccc(C)cc1NC(=O)CN(C)S(=O)(=O)c1ccc2c(c1)CC(C)N2C(C)=O (stereo unspecified),0.478% (inactive)
21,OC[C@H]1O[C@@H]2O[C@H]3[C@H](O)[C@@H](O)[C@@H](O[C@H]4[C@H](O)[C@@H](O)[C@@H](O[C@H]5[C@H](O)[C@@H](O)[C@@H](O[C@H]6[C@H](O)[C@@H](O)[C@@H](O[C@H]7[C@H](O)[C@@H](O)[C@@H](O[C@H]1[C@H](O)[C@H]2O)O[C@@H]7CO)O[C@@H]6CO)O[C@@H]5CO)O[C@@H]4CO)O[C@@H]3CO,-0.216% (inactive)
22,Cc1ccc(C(=O)NCC(=O)OCC(=O)Nc2ccc(Cl)cc2C(F)(F)F)cc1C,-0.15% (inactive)

row,SMILES,"activity change, negative = inhibition"
1,O=c1[nH]cnc2c1c(-c1ccccc1)cn2-c1ccccc1,0.0419% (inactive)
2,Cc1nc2nc(C)c(CCC(=O)NCc3ccc4c(c3)OCO4)c(C)n2n1,0.43% (inactive)
3,O=c1[nH]cc(N2CCCCCC2)c(=O)[nH]1,-0.0271% (inactive)
4,O=C(NCc1nnc(SCC(=O)N2CCCCC2)o1)c1c(F)cccc1F,-0.609% (inactive)
5,O=C(c1cccs1)N1CCN(S(=O)(=O)c2ccc(F)cc2)CC1,0.208% (inactive)
6,O=C(CSc1nnnn1-c1ccc(Cl)cc1)N1CCc2ccccc2C1,-0.296% (inactive)
7,CN(C)c1ccc(C(=O)OCC(=O)N2CCCC2)cc1,0.251% (inactive)
8,Cc1ccc(S(=O)(=O)NCCC(=O)OCC(=O)Nc2ccccc2Cl)cc1,0.205% (inactive)
9,Cc1ccc(S(=O)(=O)NC(=O)NCc2ccc(Cl)cc2)cc1,-0.66% (inactive)
10,O=c1cc(N/N=C/c2ccccc2)[nH]c(=O)[nH]1,-0.139% (inactive)
11,COc1ccc(NC(=O)N(C)C[C@H]2Oc3c(NS(=O)(=O)c4cccs4)cccc3C(=O)N([C@H](C)CO)C[C@@H]2C)cc1,0.309% (inactive)
12,COCCCNC(=S)NNC(=O)c1ccccn1,0.84% (inactive)
13,Cc1ccc(OCCSc2nnc(-c3cccs3)n2C)cc1,-0.407% (inactive)
14,CCCC(=O)Nc1ccc(Oc2ccc(NC(=O)CCC)cc2)cc1,0.3% (inactive)
15,COCCCn1c(SCC(=O)NCc2ccco2)nc2sc3c(c2c1=O)CCC3,0.159% (inactive)
16,CC(C)(C)c1ccc(-c2csc(NNC3=NCCCCC3)n2)cc1,-9.81% (inactive)
17,CC(OC(=O)c1ccc([N+](=O)[O-])s1)C(=O)Nc1ncc(Cl)cc1Cl (stereo unspecified),0.0687% (inactive)
18,O=C(c1ccc(Cn2cc([N+](=O)[O-])cn2)o1)N1CCCCCC1,0.287% (inactive)
19,COc1ccccc1C(=O)OCc1c(-c2ccccc2)ncc2ccccc12,-0.395% (inactive)
20,Cc1ccc2nc(-c3cccc(NS(C)(=O)=O)c3)cc(-c3ccccc3)c2c1,0.133% (inactive)
21,COC(=O)C1=C(C)N(CCc2cc(OC)c(OC)c(OC)c2)C(=O)N[C@H]1c1cccs1,0.535% (inactive)
22,COc1ccc(CNCC(=O)Nc2sccc2C#N)cc1,-0.369% (inactive)

row,SMILES,"activity change, negative = inhibition"
1,Cc1nn(-c2cccc(C(=O)O)c2)c(C)c1Oc1ccccc1O,-0.0812% (inactive)
2,CCSCC1COC(c2cccn2Cc2ccc(C)cc2)=N1 (stereo unspecified),0.82% (inactive)
3,COC(=O)CCC(=O)N1CCOCCOCCN(C(=O)CCC(=O)OC)CCOCCOCC1,0.687% (inactive)
4,O=C1c2sc3nc4c(c(=O)n3c2C(=O)N1c1ccccc1)CCC4,0.641% (inactive)
5,CC(=O)OC(C(=O)NCc1ccc2c(c1)OCO2)c1ccccc1Cl (stereo unspecified),-0.735% (inactive)
6,CCC(=O)Nc1cc2c(cc1C(=O)CC)OCCO2,-0.0822% (inactive)
7,CCOC(=O)c1cc2n(n1)C(C(F)(F)F)CC(C)N2 (stereo unspecified),0.00685% (inactive)
8,CCCCNC(=O)c1nn2cc(Br)cnc2c1Br,0.783% (inactive)
9,Clc1ccc(N=c2ssnc2Cl)nc1,0.426% (inactive)
10,O=C(c1ccsc1)N1CCN(C(=O)c2cccs2)CC1,0.464% (inactive)
11,COc1ccc2sc(-c3ccc(S(C)(=O)=O)cc3)c(C#CCO)c2c1,-0.136% (inactive)
12,COc1ccc(CCN=C(NS(=O)(=O)c2ccc(Cl)cc2)c2ccccc2)cc1,0.401% (inactive)
13,CCN(CC)CCSc1nc2ccccc2c(=S)n1-c1ccccc1,-0.421% (inactive)
14,O=C(Cn1nc(-c2ccc(Cl)cc2)ccc1=O)NCC1COCCO1 (stereo unspecified),-0.234% (inactive)
15,CCC(C)(C)NC(=O)C(c1ccc(C)o1)N(Cc1cccs1)C(=O)Cn1nnc2ccccc21 (stereo unspecified),-0.314% (inactive)
16,CCC(=O)N1CCc2cc(Br)cc(S(=O)(=O)CC(=O)OC)c21,0.319% (inactive)
17,CCN(CC(=O)Nc1ccc2c(c1)OCCO2)C(=O)CC1CCCC1,0.513% (inactive)
18,O=C(CSc1nc(O)c(Cc2ccccc2)c(=O)[nH]1)c1ccccc1,-0.826% (inactive)
19,Cc1ccc(CSc2ncnc3onc(C)c23)cc1,-0.218% (inactive)
20,CCOC(=O)c1c(NC(=O)c2cc(-c3ccc(O)cc3)on2)sc(C(C)=O)c1C,0.792% (inactive)
21,C[C@@H](CN1CCC[C@H]1CN1C(N)=NC[C@@H]1Cc1ccccc1)N1C[C@@H](Cc2ccccc2)N(CCc2ccc(Cl)c(Cl)c2)C1=N,-0.0869% (inactive)
22,O=C(CSc1nc(-c2ccco2)cc(C(F)(F)F)n1)Nc1ccc(C(=O)N2CCCCC2)cc1,-1.01% (inactive)
